# Data reported in PubChem BioAssay (EPA / NIEHS).
# Calls of active or inactive are those of the source. Rule for the calls: active = hit-call score of the fitted dose curve at least 0.9, where 1 is the maximum; inactive = score below 0.9.
# Read-out: Matrix Metallopeptidase 1 (MMP1), MMP1 (gene 4312)
# Test: BSK_MyoF_MMP1: BioMAP Diversity Plus: MyoF Assay for Matrix Metallopeptidase 1 (MMP1) Biomarker Activity (AID 2284268)
# Settings: primary human lung fibroblasts
# In short: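 Human lung fibroblast primary cells; MMP1 measured by ELISA 24 h after dosing, fitted in the positive direction relative to DMSO. Parallel SRB staining (0.1%, after 10% TCA fixation, 560 nm) assesses overt cytotoxicity.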
SMILES,outcome,AC50
CC(=O)Nc1ccc(C(=O)CCl)cc1,inactive,–
O=C1OC2(c3ccccc31)c1ccc(O)c(Br)c1Oc1c2ccc(O)c1Br,inactive,–
C=C(C)[C@H]1CC=C(C)C(=O)C1,inactive,–
O=C1OC[C@H](Cc2cccc(O)c2)[C@H]1Cc1cccc(O)c1,inactive,–
CN(c1nccc(=O)[nH]1)C1CCN(c2nc3ccccc3n2Cc2ccc(F)cc2)CC1,inactive,–
c1ccc(CCc2ccccc2)cc1,inactive,–
C=C(C)C(=O)OCCOCCOCCOCCOC(=O)C(=C)C,inactive,–
CCCCCC(C=O)=Cc1ccccc1,–,28.4 µM (active)
CS(=O)(=O)c1ccc(C2=C(c3ccccc3)C(=O)OC2)cc1,inactive,–
CN(C)C(=O)Nc1ccc(Oc2ccc(Cl)cc2)cc1,inactive,–
C=C(C)C(=O)OCCOCCOCCOC(=O)C(=C)C,inactive,–
C=C(C)C(=O)OCC(CC)(COC(=O)C(=C)C)COC(=O)C(=C)C,–,5.25 µM (active)
CC=Cc1ccc(OCC)c(O)c1,inactive,–
COc1ccc(OC)c(N=Nc2c(O)ccc3ccccc23)c1,–,10.3 µM (active)
CCCCN(CCCC)C(=O)N(CCCC)CCCC,–,7.64 µM (active)

# Read-out: TIMP metallopeptidase inhibitor 1 (TIMP1), TIMP1 (gene 7076)
# Test: BSK_MyoF_TIMP1: BioMAP Diversity Plus: MyoF Assay for TIMP metallopeptidase inhibitor 1 (TIMP1) Biomarker Activity (AID 2284269)
# Settings: primary human lung fibroblasts
# In short: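 ELISA quantified TIMP-1 levels after 24 h dosing of primary human lung fibroblasts, with DMSO as baseline. Parallel SRB total protein staining (0.1% SRB after TCA fixation, 560 nm) flagged overt cytotoxicity.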
SMILES,AC50,outcome
CC(=O)Nc1ccc(C(=O)CCl)cc1,34.5 µM (active),–
O=C1OC2(c3ccccc31)c1ccc(O)c(Br)c1Oc1c2ccc(O)c1Br,–,inactive
C=C(C)[C@H]1CC=C(C)C(=O)C1,–,inactive
O=C1OC[C@H](Cc2cccc(O)c2)[C@H]1Cc1cccc(O)c1,–,inactive
CN(c1nccc(=O)[nH]1)C1CCN(c2nc3ccccc3n2Cc2ccc(F)cc2)CC1,–,inactive
c1ccc(CCc2ccccc2)cc1,30.2 µM (active),–
C=C(C)C(=O)OCCOCCOCCOCCOC(=O)C(=C)C,–,inactive
CCCCCC(C=O)=Cc1ccccc1,–,inactive
CS(=O)(=O)c1ccc(C2=C(c3ccccc3)C(=O)OC2)cc1,–,inactive
CN(C)C(=O)Nc1ccc(Oc2ccc(Cl)cc2)cc1,–,inactive
C=C(C)C(=O)OCCOCCOCCOC(=O)C(=C)C,–,inactive
C=C(C)C(=O)OCC(CC)(COC(=O)C(=C)C)COC(=O)C(=C)C,32.3 µM (active),–
CC=Cc1ccc(OCC)c(O)c1,–,inactive
COc1ccc(OC)c(N=Nc2c(O)ccc3ccccc23)c1,3.12 µM (active),–
CCCCN(CCCC)C(=O)N(CCCC)CCCC,9.42 µM (active),–
